This excerpt belongs to a sample that is enriched for hits.
ERG Ets-DNA blk: qHTS for Small Molecule Inhibitors of the ERG Ets/DNA interaction; actives 0.028% (n = 370,000); fluorescence polarization, His-ERG Ets domain / labelled DNA; Potency, µM (highest dose often 76.9 µM), usual class: inhibitors; active = well fitted inhibition curve with a large enough effect in the polarisation, with a control signal flat; inconclusive = small, poorly fitted or top-dose-only effect, or effect the other way, or a change in a side signal; inactive = no such curve, though single readings can be large or run the other way; the % refers to the polarisation;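 note: polarization taken with two DNA probes labelled with fluorescein and Texas red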
Target sequence (P11308 whole entry, looked up, the tested form may be a part): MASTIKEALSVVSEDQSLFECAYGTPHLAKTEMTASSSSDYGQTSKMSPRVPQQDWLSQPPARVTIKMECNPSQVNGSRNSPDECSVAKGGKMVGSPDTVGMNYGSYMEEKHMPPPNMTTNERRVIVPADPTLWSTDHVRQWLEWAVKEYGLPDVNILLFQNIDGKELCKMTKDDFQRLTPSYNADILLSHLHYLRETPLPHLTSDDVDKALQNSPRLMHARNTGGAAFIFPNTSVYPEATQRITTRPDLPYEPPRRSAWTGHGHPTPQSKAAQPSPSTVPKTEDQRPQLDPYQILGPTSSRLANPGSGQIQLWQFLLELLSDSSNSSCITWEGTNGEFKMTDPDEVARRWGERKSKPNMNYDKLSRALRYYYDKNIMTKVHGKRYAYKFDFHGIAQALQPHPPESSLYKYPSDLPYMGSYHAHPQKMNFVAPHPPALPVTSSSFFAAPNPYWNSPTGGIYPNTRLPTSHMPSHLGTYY
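His-tagged ERG Ets domain (1 uM in the protein solution; 300mM KCl, 50mM Tris-HCl, 1mM EDTA, 1mM DTT, pH 7.5) received compound, then a probe mix of 5 nM fluorescein-DNA and 100nM Texas-615-DNA. Fluorescence polarization was read for both dyes.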
Giardia killer: Small Molecules that selectively kill Giardia lamblia: qHTS; Giardia lamblia trophozoite viability; activity change, % at 7.66 µM, hits read low; actives 0.15% (n = 340,000); AID 540267, 2011; in the data active = activity change below about -80%; inconclusive = between about -30% and that limit;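 note: parasites exposed to compound for two days anaerobically before the ATP read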
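ATP-content bioluminescence gauges trophozoite survival. Cells (100/well) receive compound and incubate anaerobically for 48 hrs at 37 deg C; detection reagent follows for 15-30 min at room temperature.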
VP16 counter: VP16 counterscreen qHTS for inhibitors of ROR gamma transcriptional activity; Drosophila S2 Gal4-VP16 UAS-luciferase, luminescence, 20 h; Potency, µM (highest dose often 53.6 µM), most hits filed as inhibitors; actives 3.5% (n = 310,000); AID 2546, 2010;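 note: Gal4-VP16 expression switched on by copper sulfate through the metallothionein promoter; nearly all actives have a fitted effect of over 50% in size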
RORg inh: qHTS for inhibitors of ROR gamma transcriptional activity; actives 5.4% (n = 310,000); Drosophila S2 Gal4-RORgamma UAS-luciferase reporter, 20 h; Nuclear receptor ROR-gamma (Mus musculus), P51450; Potency, µM (titrated, usually from 53.6 µM), usual class: inhibitors; note: nearly all actives have a fitted effect of over 60% in size
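Read-out: Photinus luciferase luminescence; inhibitors lower reporter signal. Insect Schneider cells with Gal4-ROR gamma fusion under metallothionein promoter, UAS reporter; 700 uM final copper sulfate induction, 20 hr, ambient temperature.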
Integrin act MD: qHTS for Activators of Integrin-Mediated Alleviation for Muscular Dystrophy; alpha7betagal myoblasts, beta-gal FDG fluorescence, 48 h; Potency, µM (doses to about 38.3 µM), actives largely listed as activators; actives 0.064% (n = 350,000); AID 624291, 2012; note: nearly all actives have a fitted effect of over 60% in size
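Alpha7betagal+/- myoblasts (passage 13) were plated 16-24 hr, then exposed to compounds (1:260 dilution of DMSO stock) for 48 hours at 37C. After MPER lysis, β-galactosidase reporter activity was read as FDG fluorescence (ex 480/em 540) after 30 minutes.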
Large screens that a line does not name were inactive. Unless noted, calls come from the whole dose curve; as a rule, active = well fitted curve in the direction sought with a large enough effect; inconclusive = small, poorly fitted or top-dose-only effect, or another doubt; inactive = no such curve, though single readings can be large; an effect the other way counts as inactive or inconclusive.

COc1ccc2c(c1)C(=O)CC(c1ccc(OC)c(OC)c1)O2 (centres undefined)	none
O=c1c2ccccc2sn1-c1nccs1	VP16 counter inconclusive, RORg inh 8.9µM
COc1ccc(N2CCN(CCCn3c(=S)[nH]c4ncccc4c3=O)CC2)cc1	RORg inh inconclusive
CC(C)Nc1ncnc2c1cnn2-c1ccccc1	VP16 counter 14µM, RORg inh inconclusive
Cc1c(Cl)cccc1NC(=S)N1CCN(Cc2ccccc2)CC1	VP16 counter inconclusive, RORg inh 10µM
COc1ccc(-c2csc(CCn3nc(C)cc3C)n2)cc1	VP16 counter inconclusive, RORg inh 10µM
Cc1cc(C)nc(Sc2nc(Cl)nc(N(c3ccccc3)c3ccccc3)n2)n1	VP16 counter inconclusive, RORg inh 11µM
CCOc1ccc2nc(NC(=O)CSc3ccc(Cl)cc3)sc2c1	VP16 counter inconclusive, RORg inh 11µM
CCCCCN1CSC(=S)N(Cc2ccccc2)C1	VP16 counter 18µM, RORg inh 10µM
O=C(NC(=S)Nc1ccccc1Br)C1CCCC1	VP16 counter 7.1µM, RORg inh 3.2µM
Cc1ccc(C(=O)N/N=C2\CCSC2)cc1[N+](=O)[O-]	VP16 counter inconclusive, RORg inh 10µM
Cc1ccccc1C(=O)NC1CCN(C(=O)N(c2ccccc2)c2ccccc2)CC1	RORg inh 11µM
CCN1CSC(=S)N(Cc2ccc(OC)cc2)C1	VP16 counter 13µM, RORg inh 14µM
COC(=O)c1ccc(C2C(C(=O)c3cc4ccccc4o3)=C(O)C(=O)N2CCN2CCOCC2)cc1 (centres undefined)	Integrin act MD 10µM
CC(=O)NNC(=S)NCCc1ccccc1	RORg inh 11µM
O=C(c1ccccc1O)N1N=C(C(F)(F)F)CC1(O)c1ccc([N+](=O)[O-])cc1 (centres undefined)	VP16 counter 10µM, RORg inh 11µM
S=c1[nH]nc(-c2cccs2)n1Cc1ccccc1	VP16 counter inconclusive, RORg inh 2.82µM
COC(=O)c1sccc1NC(=O)CSc1ccc(Cl)cc1	none
CCCC(=O)Nc1ccc(C2C(=O)c3ccccc3C2=O)cc1	Giardia killer inconclusive, VP16 counter 11µM, RORg inh 11µM
CC(C)CC(=O)NC(=S)Nc1cccc2nsnc12	RORg inh 7.9µM
S=C(NNC(=S)Nc1ccccc1)Nc1ccccc1	VP16 counter inconclusive
O=c1c2ccccc2nc(N/N=C/c2c(O)ccc3ccccc23)n1O	Giardia killer inconclusive, VP16 counter 13µM, RORg inh 0.89µM
O=C(CN1N=C(c2ccccc2)CCC1=O)NCc1ccc(F)cc1Cl	none (no result: Giardia killer, VP16 counter, RORg inh, Integrin act MD)
O=C(COC(=O)c1ccc(Br)o1)Nc1cccc(S(=O)(=O)N2CCOCC2)c1	none (no result: VP16 counter, RORg inh)
Cc1ccc(Nc2nc(NCc3ccco3)nc3nccnc23)cc1C	none (no result: ERG Ets-DNA blk, VP16 counter, RORg inh, Integrin act MD)
Nc1cccc(S(=O)(=O)O)c1	none (no result: ERG Ets-DNA blk, Giardia killer, Integrin act MD)
Cc1onc(-c2ccccc2)c1C(=O)N1CCN(c2ncccc2C(F)(F)F)CC1	none
Cc1cc(C)n(-c2ncc(C#N)cn2)n1	none
CCC/C=C/C1C(=O)C2OC2C2(OCC(CC)(CC)CO2)C1CO (centres undefined)	RORg inh inconclusive (no result: ERG Ets-DNA blk, Giardia killer, Integrin act MD)
Cn1c(=O)n(C)c2cc(NC(=O)CCl)ccc21	VP16 counter inconclusive, RORg inh 11µM
COc1ccc2c(c1)CCc1c(C(=O)Nc3ccc(OC)c(OC)c3)noc1-2	VP16 counter inconclusive, RORg inh 1.4µM
CCNc1nc(NCC)nc(OCCOC(C)=O)n1	none
Nc1[nH]c(N=NC(=O)c2ccccc2O)c2ccccc12	VP16 counter inconclusive, RORg inh inconclusive
O=C(c1ccc([N+](=O)[O-])s1)N1CCN(c2ccccc2)CC1	Giardia killer inconclusive, RORg inh 25.1µM
N#C/C(=N\Nc1cccc([N+](=O)[O-])c1)C(=O)c1ccc(Br)cc1	VP16 counter 5.01µM, RORg inh 4.47µM
COCCNC(=O)/C(C#N)=C/c1cccc(/C=C(\C#N)C(=O)NCCOC)c1	VP16 counter 11.2µM, RORg inh 12.6µM
COc1ccc(N(CC(=O)NCc2ccc(C)cc2)S(=O)(=O)c2c(C)[nH]c(=O)[nH]c2=O)cc1	none
CCN1CCN(C2=C(NS(=O)(=O)c3ccccc3)C(=O)c3ccccc3C2=O)CC1	VP16 counter inconclusive, RORg inh 10µM
O=C(COC(=O)c1n[nH]c2ccccc12)Nc1ccc(S(=O)(=O)N2CCCC2)cc1	VP16 counter 10µM
COc1ccccc1/C=C/C(=O)Nc1cccc(C(C)=O)c1	VP16 counter inconclusive, Integrin act MD inconclusive
Cc1cc(C)n(-c2nnc(NC(C)(C)C)nn2)n1	none
O=C(N/N=C/c1ccccc1O)C1CC(=O)N(c2ccc(Cl)cc2)C1 (centres undefined)	VP16 counter 1.12µM, RORg inh 0.891µM
Cc1cc(C(=O)NCCc2ccc(S(N)(=O)=O)cc2)no1	none
Cc1nc(NC(=S)NC(=O)c2cccs2)ccc1Br	VP16 counter 12.6µM, RORg inh 1.41µM
COc1ccc(OC)c(-n2c(-c3cccc(C)c3)n[nH]c2=S)c1	RORg inh 2.5µM
COC(=O)c1sc2cc(C(F)(F)F)cnc2c1-c1cccnc1	none
CCc1nc2ccccc2n1Cc1ccc(F)cc1	RORg inh inconclusive
C[C@@H]1CN([C@@H](C)CO)C(=O)c2cc(NC(=O)Nc3ccc(F)cc3)ccc2O[C@@H]1CN(C)Cc1ccc(Oc2ccccc2)cc1	none (no result: VP16 counter, RORg inh)
Cn1c(-c2sccc2OCc2ccccc2)n[nH]c1=S	none
Nc1ccccc1S(=O)(=O)Nc1cccc2cccnc12	VP16 counter 2.2µM, RORg inh 1.6µM (no result: ERG Ets-DNA blk, Giardia killer, Integrin act MD)
CC(C)[C@H](NC(=O)[C@H](CC(=O)O)NC(=O)CNC(=O)[C@@H](N)CCCN=C(N)N)C(=O)O	none (no result: ERG Ets-DNA blk, Giardia killer, Integrin act MD)
Cn1nc(C(=O)Nc2nc3ccccc3[nH]2)c2ccccc2c1=O	VP16 counter inconclusive, RORg inh inconclusive
S=C(Nc1ccccc1)N1N=CCC1c1ccccc1 (centres undefined)	VP16 counter 7.94µM, RORg inh inconclusive
CC(=O)OCC(NC(=O)C(COCc1ccccc1)NC(=O)OC(C)(C)C)C1OC(n2ccc(=O)[nH]c2=O)C(OC(C)=O)C1OC(C)=O (centres undefined)	none (no result: ERG Ets-DNA blk, Integrin act MD)
Cc1cc(Br)ccc1SCC(=O)OCC(=O)Nc1ccc2[nH]c(=O)[nH]c2c1	none (no result: VP16 counter, RORg inh)
COCCn1c(=O)c(-c2ccccc2)nc2cnc(OC)nc21	none (no result: ERG Ets-DNA blk, Giardia killer, Integrin act MD)
Cc1oc2cc3oc(=O)c(CCC(=O)NCCCn4ccnc4)c(C)c3cc2c1C	none
